This is one part of a sample in which hits are shown more often than they occur.
Dicer inh = inhibitors of Dicer pre-microRNA processing, primary screen, biochemical, cat-ELCCA, chemiluminescence; Endoribonuclease Dicer (Homo sapiens), Q9UPY3; cat-ELCCA pre-miR-21 Dicer processing; stronger effect = higher value; 47,000 compounds, 6% hits; z-score at 25 µM; in the data active = z-score above about 3, passing the limit was not always enough;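 note: higher signal means more uncleaved substrate so more Dicer inhibition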
Each line names hits and unclear results; the compound was inactive in the other large screens.

Cc1cc(NC(=S)NC(C)(C)C)ccc1Br	none
CN1C(C(=O)c2ccccc2)=C(OC(=O)COc2ccccc2)c2ccccc2S1(=O)=O	none
Cn1c(NCc2ccc(F)cc2)cc(=O)n(C)c1=O	none
Cc1ccc(N2N=C(N)CC2=O)cc1	none
CC(C)CNc1nc2c(c(=O)[nH]c(=O)n2C)n1C(C)C	none
Cc1ccc(Oc2c(C)nc(N)[nH]c2=O)cc1	none
COC(=O)C1=C(C)NC2=C(C(=O)CCC2)C1c1ccc(CN2C(=O)c3ccccc3C2=O)o1 (centres undefined)	none
COc1cc(-c2nc3ccccc3c(=O)o2)ccc1OC(C)=O	none
COCCOc1cc(C)nc(N2CCOCC2)n1	none
Cc1cccn2c(=O)c(NC(=O)c3ccc(Cl)cc3)cnc12	none
COC(=O)c1sc(N2C(=O)C(O)=C(C(=O)c3cccs3)C2c2ccc(Cl)cc2)nc1C (centres undefined)	Dicer inh 3.8
O=C(NCc1ccc(Cl)cc1Cl)c1cccnc1Sc1cccc(Cl)c1	none
CCOC(=O)/C(C#N)=C/c1ccccc1C	none
c1ccc(Cc2nnc3sc(-c4ccco4)nn23)cc1	none
O=C(CSc1ncnc2c1sc1nc(N3CCOCC3)c3c(c12)CCCC3)Nc1ccccn1	none
CCN1C(=O)C2(/C(=C(/O)c3ccc(OC)c(C)c3)C(=O)C(=O)N2CCCN(C)C)c2ccccc21 (centres undefined)	none
Cc1cc(NC2=NS(=O)(=O)c3ccccc32)ccc1Br	none
N#Cc1cccc(CSc2nccc(=O)[nH]2)c1	none
COCc1[nH]nc2c1C(c1c[nH]c3ccccc13)C(C#N)=C(N)O2 (centres undefined)	none
Cc1ccc(Cl)c(Nc2ccccc2C(=O)O)c1Cl	none
Fc1cccc(Cl)c1CSc1nnc(-n2cccc2)s1	none
Fc1ccc(Cc2cnc(Nc3ccc(F)cc3)s2)cc1	none
Cc1onc(-c2c(Cl)cccc2Cl)c1C(=O)NC(C)(C)CC(C)(C)C	none
CC(C)(C)C(=O)NC(=S)Nc1cccc(C(F)(F)F)c1	none
CSC1=N/C(=C\c2ccc(Cl)cc2)C(=O)N1N(C)C	none
CN(/N=C/c1ccc(O)cc1O)c1ncc(Cl)cc1C(F)(F)F	Dicer inh 12
CCOC(=O)/C(C#N)=C/c1cn(-c2ccccc2)nc1C	none
ONC(=Nc1ccccc1)c1cccc(Cl)c1	none
Cc1nc(-c2ccc(S(=O)(=O)NCCCN)s2)cs1	none
Cc1ccc(/C(O)=C2\C(=O)C(=O)N(Cc3cccnc3)C2c2cccc(Br)c2)cc1 (centres undefined)	none
COc1ccc(-c2c(C(F)(F)F)oc3c(CN(C)C)c(O)ccc3c2=O)cc1OC	none
CC(C)(C)Nc1nc(C(N)=O)nc(N2CCOCC2)n1	Dicer inh 5.07
CC1=C(OC(=O)c2c(-c3c(Cl)cccc3Cl)noc2C)C(=O)CC1	none
COc1ccc(-c2cc(=O)c3ccccc3o2)cc1	none
O=C1CC(/C=C/c2ccccc2)Cc2nc(N3CCN(Cc4ccc5c(c4)OCO5)CC3)ncc21 (centres undefined)	Dicer inh 4.6
Cc1ccc(C(=O)/C=C/Sc2nc3ccc(C)cc3[nH]2)cc1	none
C/C(Nc1ccccc1C)=C1/CCOC1=O	Dicer inh 4
CCCCCNc1nc(C)nc2c1sc1nc3c(cc12)COC(C)(C)C3	none
O=C(Nc1nc(-c2ccc(F)c(F)c2)cs1)c1ccccc1	none
O=C1c2ccccc2C(=O)N1CC12CC3CC(CC(Br)(C3)C1)C2	none
Cn1ncc(C(=O)O/N=C(\N)c2ccc(C(C)(C)C)cc2)c1-n1cccc1	none
N=c1scc(-c2ccccc2)n1-c1ccc(Cl)cc1Cl	none
COc1ccc(-c2csnn2)cc1S(=O)(=O)Nc1ccccc1	none
COc1ccc(N2CCN(c3oc(COc4ccc(F)cc4)nc3C#N)CC2)cc1	none
Cc1ccc(S(=O)(=O)N2CCCCC2)cc1-c1nnc2c3ccccc3c(C)nn12	none
COc1cc(-c2nnc3ccc(C(F)(F)F)cn23)ccc1OCc1ccccc1	none
OCC(O)Cn1c(SCCOc2ccc(Cl)cc2)nc2ccccc21 (centres undefined)	none
Cc1ccc(/C(O)=C2/C(=O)C(=O)N(CCN3CCOCC3)C23C(=O)N(C)c2ccccc23)cc1F (centres undefined)	Dicer inh 4.2
COc1ccccc1OCCSc1nc(C)cc(C)n1	none
CCN(CC)C(=O)c1sc2nc3c(cc2c1N)CCCCC3	none
O=S(=O)(c1ccc(NC(=S)N/N=C/c2ccccc2)cc1)N1CCCCC1	none
COc1nc2c(c(-c3c(F)cccc3Cl)c1C#N)Cc1ccccc1-2	none
S=c1[nH]nc(Nc2ccccc2Cl)s1	none
Nc1cccc(C(=O)CC2(O)C(=O)Nc3ccc(Cl)cc32)c1 (centres undefined)	Dicer inh 12
CCOCCOC(=O)COc1ccc2c(=O)c(-c3cccc4ccccc34)c(C(F)(F)F)oc2c1	none
O=C(O)C1C2C=CC3(CN(c4ccccc4)C(=O)C13)O2 (centres undefined)	none
Cc1ccc(-c2nc3cc(NCc4ccc5c(c4)OCO5)ccc3o2)cc1	Dicer inh 8
CCOC(=O)C(NC(=O)Nc1ccc(Cl)c(Cl)c1)(OCC(F)(F)F)C(F)(F)F (centres undefined)	none
CSc1sc(C#N)c2c1/C(=N/OC(=O)c1ccc(Cl)cc1)CCC2	none
CC12CN3CC(C)(CN(C1)C3c1ccc(O)c(O)c1)C2=O (centres undefined)	none
CCCNc1nc2c(c(=O)n(C)c(=O)n2C)n1Cc1cccc2ccccc12	none
CC(C)(CO)NC(=S)Nc1ccccc1F	none
O=C(Nc1cccc(C(F)(F)F)c1)Nc1nnc(C2CC2)s1	none
N#CC(=C1SCCS1)S(=O)(=O)Cc1ccco1	none
CC(C)(C)c1cc2nc(C(F)(F)F)cc(NNC(=O)Nc3ccccc3)n2n1	none
CSc1nc2cc(C)nn2c(-c2ccccc2Cl)c1C#N	Dicer inh 5.2
CCOC(=O)c1cnc2c(c(C)nn2C)c1N1CCC(C(=O)OCC)CC1	none
Cc1ccc2nc3sc(C(=O)O)cc3cc2c1	none
COC(=O)C(=C(C)C)c1ccc(N(C)C)cc1	none
CC(C)CC(NC(=O)C(C)N)C(=O)O (centres undefined)	none
Cc1cc(=O)[nH]c(N/N=C\c2cccc3ccccc23)n1	Dicer inh 3.3
Cc1nc(C)c(-c2csc(Nc3ccc(O)cc3)n2)s1	Dicer inh 6.1
O=C(Nc1ccc(Cl)cc1O)c1ccco1	Dicer inh 5.7
CCCN1CN=C(Nc2nc(C)c3cc(C)ccc3n2)NC1	none
CCOc1ccc(C)cc1S(=O)(=O)Nc1ccc(Cl)cn1	Dicer inh 4.6
O=C1C2C3c4ccccc4C(CO)(c4ccccc43)C2C(=O)N1c1ccc(F)cc1 (centres undefined)	Dicer inh 4.9
Cc1ccc(-c2n[nH]c(=O)c3ccccc23)cc1	none
O=c1[nH]c2sc(-c3ccccc3)cc2c(=O)n1-c1cccc(Cl)c1	Dicer inh 4.4
Nc1ccc2nnc(-c3ccccc3)n2n1	none
NN/C(N)=N/C(N)=Nc1ccccc1F	none
O=[N+]([O-])c1cccc(NC2O[C@H](CO)[C@@H](O)[C@H](O)[C@H]2O)c1 (some centres undefined)	none
O=C(c1cccs1)N1CCN(CCN2C(=O)c3cccc4cccc(c34)C2=O)CC1	none
Cc1cc(OC(=O)c2ccccc2)n(-c2ccccc2)n1	none
Nc1nc2ccc(Cc3nc4ccccc4o3)cc2s1	none
O=C(N/N=C/c1ccc(Cl)cc1)Nc1cc(C(F)(F)F)cc(C(F)(F)F)c1	none
CC1(C)OC(=O)C(=C2SCCCS2)C(=O)O1	none
CCCCCCSc1nnc2[nH]c(=O)cc(N)n12	Dicer inh 3.8
CCCCCC(=O)Nc1nc2c(s1)CCc1cc(OC)ccc1-2	none
Cc1cc2n(n1)C(c1ccc(O)c(O)c1)Nc1ccccc1-2 (centres undefined)	Dicer inh 6.6
COC(=O)c1sc(N2C(=O)C(O)=C(C(=O)c3cccs3)C2c2ccc(C(C)C)cc2)nc1C (centres undefined)	none
S=C(NCCc1ccccc1)N/N=C/c1c(-c2ccc(Cl)cc2)[nH]c2ccccc12	Dicer inh 3.7

Screens as filed in PubChem.
